Assay results reported in PubChem BioAssay.
Values joined by “and” are separate entries in the source; they are usually repeats but may differ in a detail not shown here. Identical values can stand only once. Active and inactive are the calls of the source.

Experiments:
[1] = small molecules captured by biotinylated probe aFSTL3 – biochemical, small-molecule microarray, fluorescence 635/667, stem cell growth factor project, primary screen (AID 1064); conditions: higher = more signal;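 note: measures binding of the biotinylated anti-FSTL3 antibody to printed compounds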
[2] = binders from COS7 lysate, DM2A8 probe, primary screen, torsin A project, cell lysate, small-molecule microarray, fluorescence 635/667 (AID 1065); conditions: higher = more signal, COS7 lysate expressing mutant human TOR1A
[3] = small molecules captured by biotinylated probe aFGF2 – biochemical, small-molecule microarray, fluorescence 635/667, stem cell growth factor project, primary screen (AID 1067); conditions: higher = more signal;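 note: measures binding of biotinylated aFGF2 protein to printed compounds on slides; z-score merges feature fluorescence and signal-to-noise across triplicate slides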
[4] = small molecules captured by biotinylated probe aFGF10 – biochemical, small-molecule microarray, fluorescence 635/667, stem cell growth factor project, primary screen (AID 1071); conditions: higher = more signal;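 note: score merges 667 nm spot intensity and signal to noise from triplicate slides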
[5] = target: Neurogenic locus notch homolog protein 2 (Homo sapiens) (UniProt Q04721); assay: small molecules binding Notch2 protein – biochemical, small-molecule microarray, 635 nm fluorescence, stem cell growth factors, primary screen (AID 1073); conditions: higher = more signal
Sequence of Neurogenic locus notch homolog protein 2 (Homo sapiens) (Q04721 whole entry, looked up, canonical isoform): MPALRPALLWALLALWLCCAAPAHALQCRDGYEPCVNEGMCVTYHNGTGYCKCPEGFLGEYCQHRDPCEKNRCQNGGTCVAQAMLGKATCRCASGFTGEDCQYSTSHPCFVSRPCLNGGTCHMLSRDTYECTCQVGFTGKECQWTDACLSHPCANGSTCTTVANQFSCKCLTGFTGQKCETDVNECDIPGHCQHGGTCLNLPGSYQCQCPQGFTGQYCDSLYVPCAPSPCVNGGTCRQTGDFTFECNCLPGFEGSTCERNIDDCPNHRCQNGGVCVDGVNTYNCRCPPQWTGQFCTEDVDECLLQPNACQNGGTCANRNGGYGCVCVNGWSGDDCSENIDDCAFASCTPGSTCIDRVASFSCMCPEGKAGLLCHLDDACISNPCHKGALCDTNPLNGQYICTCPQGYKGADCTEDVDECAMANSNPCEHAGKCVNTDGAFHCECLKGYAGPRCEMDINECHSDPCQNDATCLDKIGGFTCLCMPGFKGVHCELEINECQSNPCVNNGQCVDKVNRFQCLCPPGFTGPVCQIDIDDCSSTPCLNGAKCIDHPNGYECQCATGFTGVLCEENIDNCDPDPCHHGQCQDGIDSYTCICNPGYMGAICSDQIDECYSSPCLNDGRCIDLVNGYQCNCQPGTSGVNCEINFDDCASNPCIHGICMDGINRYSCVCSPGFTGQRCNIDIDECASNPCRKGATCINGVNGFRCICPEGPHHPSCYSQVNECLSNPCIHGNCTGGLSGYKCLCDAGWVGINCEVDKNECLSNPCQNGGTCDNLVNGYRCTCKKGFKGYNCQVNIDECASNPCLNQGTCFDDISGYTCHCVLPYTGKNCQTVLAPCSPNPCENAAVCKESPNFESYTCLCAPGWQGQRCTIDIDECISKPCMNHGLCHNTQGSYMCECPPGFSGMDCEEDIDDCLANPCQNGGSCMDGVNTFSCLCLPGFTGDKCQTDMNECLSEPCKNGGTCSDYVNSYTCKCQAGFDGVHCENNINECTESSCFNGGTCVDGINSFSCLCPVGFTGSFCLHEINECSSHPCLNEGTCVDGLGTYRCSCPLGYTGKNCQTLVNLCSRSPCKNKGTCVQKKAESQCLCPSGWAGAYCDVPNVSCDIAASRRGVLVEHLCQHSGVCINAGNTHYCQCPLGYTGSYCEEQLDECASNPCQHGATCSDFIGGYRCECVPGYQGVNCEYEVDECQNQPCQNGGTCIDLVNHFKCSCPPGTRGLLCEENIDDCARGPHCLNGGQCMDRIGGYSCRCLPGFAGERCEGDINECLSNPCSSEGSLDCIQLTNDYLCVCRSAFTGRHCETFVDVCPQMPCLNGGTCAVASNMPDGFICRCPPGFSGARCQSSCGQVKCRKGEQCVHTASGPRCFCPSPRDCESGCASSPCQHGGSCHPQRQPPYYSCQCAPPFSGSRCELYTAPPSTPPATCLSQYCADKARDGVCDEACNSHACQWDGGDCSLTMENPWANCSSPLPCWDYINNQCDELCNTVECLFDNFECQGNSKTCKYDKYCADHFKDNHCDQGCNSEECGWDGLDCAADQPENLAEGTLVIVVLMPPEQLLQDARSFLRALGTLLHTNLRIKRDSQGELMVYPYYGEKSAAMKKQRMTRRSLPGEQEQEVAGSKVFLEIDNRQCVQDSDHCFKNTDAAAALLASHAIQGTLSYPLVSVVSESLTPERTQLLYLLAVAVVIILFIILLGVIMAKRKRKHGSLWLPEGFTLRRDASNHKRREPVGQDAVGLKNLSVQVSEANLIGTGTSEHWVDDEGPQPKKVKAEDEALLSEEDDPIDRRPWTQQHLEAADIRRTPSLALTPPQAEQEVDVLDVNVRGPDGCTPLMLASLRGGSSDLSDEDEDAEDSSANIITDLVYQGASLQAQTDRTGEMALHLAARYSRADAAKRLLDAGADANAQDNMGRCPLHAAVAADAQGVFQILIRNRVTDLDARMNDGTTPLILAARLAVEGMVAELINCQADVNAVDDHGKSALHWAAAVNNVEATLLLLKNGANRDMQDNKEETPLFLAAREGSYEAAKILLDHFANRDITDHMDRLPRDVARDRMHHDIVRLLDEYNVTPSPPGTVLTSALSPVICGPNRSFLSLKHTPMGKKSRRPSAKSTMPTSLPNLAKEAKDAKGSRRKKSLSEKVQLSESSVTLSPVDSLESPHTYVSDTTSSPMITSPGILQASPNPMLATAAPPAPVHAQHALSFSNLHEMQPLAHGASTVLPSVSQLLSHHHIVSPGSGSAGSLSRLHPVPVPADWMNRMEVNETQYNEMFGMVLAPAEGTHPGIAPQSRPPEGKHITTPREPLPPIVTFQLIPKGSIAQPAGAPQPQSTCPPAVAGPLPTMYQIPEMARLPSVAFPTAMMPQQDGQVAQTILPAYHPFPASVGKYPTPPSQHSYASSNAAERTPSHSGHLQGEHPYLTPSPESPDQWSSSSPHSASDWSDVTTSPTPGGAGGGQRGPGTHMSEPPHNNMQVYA

[6] = target: Pro-neuregulin-1, membrane-bound isoform (Homo sapiens) (UniProt Q02297); assay: small molecules binding neuregulin-1 protein – biochemical, small-molecule microarray, fluorescence 635/667, psychiatric disease protein project, primary screen (AID 1075); conditions: NRG1 binding, 635 nm fluorescence, higher = more signal;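 note: score combines 667 nm spot fluorescence with signal to noise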
[7] = test system: Neuregulin-1 EGF-like domain; assay: small molecules binding NRG1 EGF domain – biochemical, small-molecule microarray, 635 nm fluorescence, primary screen (AID 1081); conditions: higher = more signal;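 note: binding of the protein to compounds printed on small-molecule microarray slides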
[8] = FRG1 expression reporter modulators in myotubes – cell-based, C2C12 myotubes, firefly/Renilla luciferase, luminescence, FRG1 inhibition for FSHD, primary screen (AID 1084); conditions: FRG1 promoter luciferase, higher = more signal, called active from +8 up or from −8 down
[9] = small molecules captured by biotinylated probe aFST – biochemical, small-molecule microarray, fluorescence 635/667, stem cell growth factor project, primary screen (AID 1086); conditions: higher = more signal;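 note: score merges 667 nm fluorescence with signal-to-noise of each printed compound spot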
[10] = binders of probe aHhip on microarray, primary screen, stem cell growth factor project, biochemical, small-molecule microarray, fluorescence 635/667 (AID 1087); conditions: higher = more signal;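 note: score merges spot fluorescence at 667nm with spot signal to noise ratio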
[11] = test system: PRMT1 (protein arginine N-methyltransferase 1); assay: small molecules binding arginine methyltransferase PRMT1 – biochemical, small-molecule microarray, 635 nm fluorescence, primary screen (AID 1088); conditions: higher = more signal;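 note: binding of Prmt1 protein to compounds spotted on small-molecule microarray slides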
[12] = growth effects on S. cerevisiae YJM789 – YJM789 clinical isolate, OD600, 24 h, basal, primary screen (AID 1089); conditions: higher = more signal, called active from +8 up or from −8 down;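 note: growth of clinical yeast isolate S. cerevisiae YJM 789 seeded 1000 cells per well; test concentration not given here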
[13] = S. pombe growth modifiers, basal conditions – strain 972, OD600, 24 h, no modulator, primary screen (AID 1090);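 note: basal condition with compound alone and no growth modifier present; test concentration not given here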; conditions: S. pombe 972 growth, higher = more signal, called active from +8 up or from −8 down
[14] = budding yeast growth modifiers under rapamycin – strain BY4716, OD600, 96 h, primary screen (AID 1091); note: test concentration not given here; conditions: S. cerevisiae BY4716 + rapamycin, higher = more signal, called active from +8 up or from −8 down
[15] = target: Torsin-1A-interacting protein 2 (Homo sapiens) (UniProt Q8NFQ8); assay: small molecules binding lysate-expressed LULL1 – cell lysate, human LULL1 lysate, 635/667 nm fluorescence, primary screen (AID 1092); conditions: small-molecule microarray, hLULL1 lysate binding, 635 nm fluorescence; higher = more signal;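 note: probe is lysate of COS7 cells overexpressing human LULL1; score merges per-feature 667 nm fluorescence with signal-to-noise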
[16] = optical density change of DRC41 E. coli – strain DRC41, OD650, 24 h, E. coli filamentation project, primary screen (AID 1093);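 note: MC1000 strain lacking acrAB efflux and sulA so SOS filamentation is blocked; test concentration not given here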; conditions: E. coli DRC41 growth, higher = more signal, called active from +8 up or from −8 down
[17] = probe aLefty2 binding to arrayed compounds – biochemical, biotinylated probe, 635/667 nm fluorescence, primary screen (AID 1094); conditions: small-molecule microarray, higher = more signal;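 note: score merges spot fluorescence near 667 nm with spot signal-to-noise ratio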
[18] = test system: Noggin (protein binding on small-molecule microarray); assay: small molecules binding Noggin protein – biochemical, 635/667 nm fluorescence, primary screen (AID 1095); conditions: 635 nm fluorescence, higher = more signal;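 note: score merges 667 nm feature fluorescence with signal to noise over triplicate slides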
[19] = target: Neurogenic locus notch homolog protein 3 (Homo sapiens) (UniProt Q9UM47); assay: small molecules binding NOTCH3 protein – biochemical, 635/667 nm fluorescence, primary screen (AID 1096); conditions: small-molecule microarray, 635 nm fluorescence, higher = more signal
Sequence of Neurogenic locus notch homolog protein 3 (Homo sapiens) (Q9UM47 whole entry, looked up): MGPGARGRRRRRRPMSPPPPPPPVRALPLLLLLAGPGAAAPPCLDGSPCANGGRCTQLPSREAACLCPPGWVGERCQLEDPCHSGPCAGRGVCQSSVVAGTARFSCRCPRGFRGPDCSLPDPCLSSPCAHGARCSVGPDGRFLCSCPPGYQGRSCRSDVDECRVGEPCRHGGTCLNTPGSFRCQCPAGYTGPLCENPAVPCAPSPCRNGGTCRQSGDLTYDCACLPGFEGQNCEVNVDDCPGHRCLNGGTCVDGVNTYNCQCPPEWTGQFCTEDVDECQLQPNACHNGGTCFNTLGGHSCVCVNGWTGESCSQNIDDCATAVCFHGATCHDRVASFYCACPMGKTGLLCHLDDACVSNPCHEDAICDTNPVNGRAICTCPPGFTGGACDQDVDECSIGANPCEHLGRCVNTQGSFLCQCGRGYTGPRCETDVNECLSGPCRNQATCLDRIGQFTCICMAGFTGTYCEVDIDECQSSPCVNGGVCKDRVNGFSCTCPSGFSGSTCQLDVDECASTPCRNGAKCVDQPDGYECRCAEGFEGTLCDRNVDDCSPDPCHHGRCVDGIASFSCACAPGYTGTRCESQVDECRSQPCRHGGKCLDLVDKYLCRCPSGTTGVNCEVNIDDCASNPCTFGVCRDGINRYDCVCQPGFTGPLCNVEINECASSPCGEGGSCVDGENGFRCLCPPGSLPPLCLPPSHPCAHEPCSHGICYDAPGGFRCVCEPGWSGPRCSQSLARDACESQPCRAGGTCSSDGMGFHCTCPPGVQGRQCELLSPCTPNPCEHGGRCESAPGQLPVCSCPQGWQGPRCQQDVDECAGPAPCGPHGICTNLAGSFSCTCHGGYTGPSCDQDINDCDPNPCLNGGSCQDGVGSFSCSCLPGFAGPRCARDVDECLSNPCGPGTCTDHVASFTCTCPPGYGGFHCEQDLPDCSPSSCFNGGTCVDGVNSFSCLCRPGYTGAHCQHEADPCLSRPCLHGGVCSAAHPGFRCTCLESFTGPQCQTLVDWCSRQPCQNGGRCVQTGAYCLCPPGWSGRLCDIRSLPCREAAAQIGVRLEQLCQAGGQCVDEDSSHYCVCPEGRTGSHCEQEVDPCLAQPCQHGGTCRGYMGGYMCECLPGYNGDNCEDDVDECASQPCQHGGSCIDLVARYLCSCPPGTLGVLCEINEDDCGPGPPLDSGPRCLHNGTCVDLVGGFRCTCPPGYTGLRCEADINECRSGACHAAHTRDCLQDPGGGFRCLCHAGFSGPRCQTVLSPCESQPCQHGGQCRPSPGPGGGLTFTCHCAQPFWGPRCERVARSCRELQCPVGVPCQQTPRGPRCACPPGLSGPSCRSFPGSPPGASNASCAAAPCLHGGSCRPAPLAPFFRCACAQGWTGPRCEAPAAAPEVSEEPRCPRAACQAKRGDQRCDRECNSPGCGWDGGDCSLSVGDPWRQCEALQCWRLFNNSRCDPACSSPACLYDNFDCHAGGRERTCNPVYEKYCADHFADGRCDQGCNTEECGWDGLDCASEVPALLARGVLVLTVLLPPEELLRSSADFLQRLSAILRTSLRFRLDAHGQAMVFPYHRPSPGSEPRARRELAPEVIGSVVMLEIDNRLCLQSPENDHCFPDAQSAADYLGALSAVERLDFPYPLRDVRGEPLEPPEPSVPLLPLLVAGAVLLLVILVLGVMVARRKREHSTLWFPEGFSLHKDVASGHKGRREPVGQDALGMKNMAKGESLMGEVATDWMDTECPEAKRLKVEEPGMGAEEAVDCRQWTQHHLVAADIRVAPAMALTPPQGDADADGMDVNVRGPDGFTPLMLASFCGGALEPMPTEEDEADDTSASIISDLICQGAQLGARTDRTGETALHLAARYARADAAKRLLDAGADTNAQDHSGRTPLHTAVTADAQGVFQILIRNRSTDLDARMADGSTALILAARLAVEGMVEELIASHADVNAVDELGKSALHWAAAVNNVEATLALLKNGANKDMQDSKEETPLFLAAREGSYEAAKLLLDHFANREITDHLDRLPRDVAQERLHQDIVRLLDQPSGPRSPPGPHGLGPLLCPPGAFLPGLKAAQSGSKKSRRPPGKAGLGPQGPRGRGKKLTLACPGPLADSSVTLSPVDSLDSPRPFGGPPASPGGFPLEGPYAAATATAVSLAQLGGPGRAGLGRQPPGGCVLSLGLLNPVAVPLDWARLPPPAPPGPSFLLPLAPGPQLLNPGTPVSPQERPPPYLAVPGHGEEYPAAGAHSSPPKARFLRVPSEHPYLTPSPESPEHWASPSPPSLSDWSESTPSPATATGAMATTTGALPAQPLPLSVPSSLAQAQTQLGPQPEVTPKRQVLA

[20] = probe aEGFR binding to arrayed compounds – biochemical, biotinylated probe, 635/667 nm fluorescence, primary screen (AID 1097); conditions: small-molecule microarray, higher = more signal;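 note: probe is a biotinylated anti-EGFR antibody binding compounds printed on slides; score combines fluorescence near 667 nm and signal to noise of each spot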

| Compound | composite z-score [1] | composite z-score [2] | composite z-score [3] | composite z-score [4] | composite z-score [5] | composite z-score [6] | composite z-score [7] | z-score [8] | composite z-score [9] | composite z-score [10] | composite z-score [11] | z-score [12] | z-score [13] | z-score [14] | composite z-score [15] | z-score [16] | composite z-score [17] | composite z-score [18] | composite z-score [19] | composite z-score [20] |
| --- | --- | --- | --- | --- | --- | --- | --- | --- | --- | --- | --- | --- | --- | --- | --- | --- | --- | --- | --- | --- |
| C=CCN(Cc1ccccc1)C(=O)C1N(CCOCCO)C(=O)C2C(C(=O)O)C3C=CC21O3 (stereo not given) | 1.75 and 1.34 | -1.1 and -1.84 | -0.309 and -0.27 | -2.7 and -1.09 | -2.27 and -1.42 | 1.27 and 0.866 | 0.731 and 0.433 | -0.91 (inactive) and -0.244 (inactive) | -1.06 and -1.03 | -0.423 and -0.362 | -0.576 and -0.797 | -1.93 (inactive) and 0.844 (inactive) | -1.52 (inactive) and -0.0833 (inactive) | -1.25 (inactive) and 0.225 (inactive) | 3.27 and 2.73 | 2.42 (inactive) and 1.4 (inactive) | 0.22 and 0.141 | -3.1 and -1.88 | -0.74 and -0.734 | -0.323 and -0.278 |
| CO[C@H]1COC(=O)[C@H](C)NC(=O)CC=C[C@@H](C)[C@H](OC)COC(=O)CC=C[C@@H]1C | -0.748 | 2.16 | -0.125 | -0.0919 | -0.362 | -0.745 | 0.0232 | -0.628 (inactive) | -0.0994 | 0.201 | 1.4 | 1.17 (inactive) | 0.306 (inactive) | 1.13 (inactive) | -0.247 | 1.3 (inactive) | -0.235 | 1.32 | 0.164 | 0.0556 |
| Cc1ccc(S(=O)(=O)OC[C@@H]2CN3[C@@H](CC[C@@H](C)[C@@H]3c3ccc(Br)cc3)C(=O)O2)cc1 | -0.14 and -0.482 | 0.299 and 0.063 | -0.0502 and 0.0062 | 0.251 and 0.369 | 0.246 and 0.663 | 0.311 and 0.0379 | 0.168 and 1.07 | 0.472 (inactive) and -0.0959 (inactive) | 0.447 and 0.166 | 0.21 and 0.268 | 0.353 and 1.4 | -0.464 (inactive) and 0.544 (inactive) | -0.252 (inactive) and 0.102 (inactive) | -0.182 (inactive) and 0.777 (inactive) | 0.454 and 0.845 | 0.199 (inactive) and -0.206 (inactive) | -0.0389 and -0.205 | 0.0884 and 0.47 | -0.0776 and 0.686 | 0.0519 and -0.0671 |
| C[C@@H](c1ccccc1)N1C(=O)[C@H]2[C@H]3[C@H](O)[C@H](O)CC(=O)[C@@H]3CC[C@H]2C1=O | -0.289 | 0.118 | -0.0193 | 0.534 | 0.694 | -0.0676 | 0.603 | -1.06 (inactive) | 0.435 | -0.0672 | 0.745 | -2.24 (inactive) | -0.971 (inactive) | -0.727 (inactive) | 0.775 | -0.46 (inactive) | -0.0978 | 0.798 | 0.82 | 0.596 |
| C=CCN(CCCC)C(=O)C1N(c2c(Cl)cccc2CO)C(=O)C2C(C(=O)O)C3C=CC21O3 (stereo not given) | 1.38 and 0.489 | -0.331 and -0.392 | -0.247 and -0.307 | -0.842 and -1.3 | -1.17 and -1.13 | -0.909 and 0.0849 | -0.981 and 0.374 | 0.183 (inactive) and -0.987 (inactive) | -0.931 and -0.719 | -0.412 and -0.323 | -0.502 and 0.174 | 0.381 (inactive) and 0.588 (inactive) | -0.162 (inactive) and -0.186 (inactive) | 0.258 (inactive) and -0.535 (inactive) | -1.27 and 3.03 | 0.455 (inactive) and 3.02 (inactive) | -0.0948 and -0.113 | -2.38 and -0.509 | -1.73 and -0.0461 | -0.308 and -0.0286 |
| C=CCN(C(=O)C1N(CCCCCCO)C(=O)C2C(C(=O)O)C3C=CC21O3)c1ccc(OC)cc1 (stereo not given) | 0.859 and 1.23 | -0.585 and -0.754 | -0.241 and -0.18 | -2.33 and -1.4 | -2.07 and -1.8 | 1.12 and -1.47 | 0.786 and -1.16 | 0.608 (inactive) and 0.789 (inactive) | -0.718 and -0.496 | -0.126 and 0.0623 | -0.176 and -1.86 | -0.943 (inactive) and -0.7 (inactive) | -2.12 (inactive) and -1.62 (inactive) | -1.2 (inactive) and -0.708 (inactive) | 3.53 and 3.04 | 2.3 (inactive) and 1.01 (inactive) | 0.259 and 0.337 | -2.89 and -3.12 | -0.602 and -1.35 | -0.267 and -0.241 |
| COC(=O)C1=C(C)N(Cc2ccccc2)C2=C3C(=O)N(c4ccccc4)C(=O)[C@@H]3[C@@](O)(C(=O)OC)C(=O)N2[C@@H]1c1ccccc1 | -0.302 and -0.483 | 0.205 and 0.642 | -0.118 and -0.137 | 0.738 and 0.591 | 0.897 and 1.21 | 0.383 and 0.418 | 1.02 and 0.99 | 0.0445 (inactive) and -1.22 (inactive) | 0.366 and 0.346 | -0.166 and -0.375 | 0.345 and 1.13 | 0.286 (inactive) and -1.22 (inactive) | -1.52 (inactive) and -2.29 (inactive) | -1.18 (inactive) and -1.1 (inactive) | 0.806 and 1.46 | 0.117 (inactive) and 1.24 (inactive) | -0.0736 and -0.0453 | 0.608 and 0.455 | 0.54 and 1.04 | -0.0125 and -0.0534 |
